Assay results published in the supplement of paper PMC11732987, “Enantioselective OTUD7B fragment discovery through chemoproteomics screening and high-throughput optimisation” (Communications Chemistry, 2025).

Experiments:
Test in all cases: log2 ratio of Biotin-Ahx-Ub-VS probe labelling (fragment/DMSO); higher = less target engagement (more negative = stronger competition), active = hit call of the paper (q ≤ 0.05, log2 ratio ≤ -1)
Details in all cases: compound concentration: 200 uM; treatment time: 3 h
[1] = target: T1, USP42 (UniProt Q9H9J4)
T1 sequence (whole entry): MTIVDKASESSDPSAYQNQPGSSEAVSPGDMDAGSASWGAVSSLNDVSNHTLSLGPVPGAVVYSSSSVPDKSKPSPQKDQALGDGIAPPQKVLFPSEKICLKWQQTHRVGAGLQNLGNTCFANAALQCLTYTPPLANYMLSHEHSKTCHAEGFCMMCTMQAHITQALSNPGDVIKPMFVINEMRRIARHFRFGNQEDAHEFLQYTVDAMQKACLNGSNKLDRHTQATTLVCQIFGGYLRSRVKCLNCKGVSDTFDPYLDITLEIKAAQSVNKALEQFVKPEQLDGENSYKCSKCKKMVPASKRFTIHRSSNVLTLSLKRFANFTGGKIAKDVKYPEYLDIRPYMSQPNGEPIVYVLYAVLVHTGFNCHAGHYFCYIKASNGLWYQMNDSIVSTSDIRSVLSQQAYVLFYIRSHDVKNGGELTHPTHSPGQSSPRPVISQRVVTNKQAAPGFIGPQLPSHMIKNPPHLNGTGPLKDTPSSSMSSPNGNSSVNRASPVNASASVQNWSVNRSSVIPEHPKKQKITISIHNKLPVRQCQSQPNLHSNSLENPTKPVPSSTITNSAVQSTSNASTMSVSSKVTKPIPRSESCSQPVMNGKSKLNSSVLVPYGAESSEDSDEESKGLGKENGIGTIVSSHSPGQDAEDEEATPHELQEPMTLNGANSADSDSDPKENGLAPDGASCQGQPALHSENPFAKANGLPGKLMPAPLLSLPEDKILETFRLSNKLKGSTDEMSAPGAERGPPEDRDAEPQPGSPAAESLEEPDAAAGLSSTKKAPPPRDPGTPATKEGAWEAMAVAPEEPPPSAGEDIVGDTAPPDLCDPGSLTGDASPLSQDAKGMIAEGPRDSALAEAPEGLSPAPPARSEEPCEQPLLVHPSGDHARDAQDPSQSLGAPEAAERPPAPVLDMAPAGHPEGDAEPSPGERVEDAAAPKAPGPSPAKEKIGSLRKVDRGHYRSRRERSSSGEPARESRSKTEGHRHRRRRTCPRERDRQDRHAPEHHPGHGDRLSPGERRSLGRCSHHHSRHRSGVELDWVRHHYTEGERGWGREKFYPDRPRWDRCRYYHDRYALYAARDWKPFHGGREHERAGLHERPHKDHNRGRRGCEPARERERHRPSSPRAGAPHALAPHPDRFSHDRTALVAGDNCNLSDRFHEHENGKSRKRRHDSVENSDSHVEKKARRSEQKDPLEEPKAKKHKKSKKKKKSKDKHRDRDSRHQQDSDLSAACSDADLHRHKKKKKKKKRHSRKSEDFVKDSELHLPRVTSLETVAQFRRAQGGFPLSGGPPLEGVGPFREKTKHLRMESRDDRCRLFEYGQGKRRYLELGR
Summary of the method: (§1)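 HEK293T lysate, 495 µg per sample in Tris/CHAPS/IGEPAL buffer with protease inhibitors, was treated in triplicate with fragment at 200 µM or vehicle for 3 h and then with Biotin-Ahx-Ub-VS at 0.5 µM final for 1 h. Labelled DUBs were NeutrAvidin-enriched, digested with LysC and trypsin, and run by diaPASEF LC-MS/MS. Spectronaut label-free quantities were global-median-normalised, and values are average log2 fragment/vehicle ratios by unpaired t-test on proteins with ≥2 unique peptides.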

[2] = target: USP46 (UniProt P62068)
USP46, sequence (P62068 whole entry): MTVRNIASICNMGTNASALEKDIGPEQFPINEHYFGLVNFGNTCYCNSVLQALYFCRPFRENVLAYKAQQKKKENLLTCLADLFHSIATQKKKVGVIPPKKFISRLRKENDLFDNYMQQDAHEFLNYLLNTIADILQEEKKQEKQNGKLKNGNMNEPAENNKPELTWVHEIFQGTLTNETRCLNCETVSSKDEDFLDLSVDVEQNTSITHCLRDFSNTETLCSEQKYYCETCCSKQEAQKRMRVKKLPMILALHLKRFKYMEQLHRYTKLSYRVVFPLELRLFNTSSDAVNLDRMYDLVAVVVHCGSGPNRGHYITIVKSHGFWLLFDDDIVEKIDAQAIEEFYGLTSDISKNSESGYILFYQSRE
Summary of the method: as §1

[3] = target: T2, USP47 (UniProt Q96K76)
T2 sequence (whole entry): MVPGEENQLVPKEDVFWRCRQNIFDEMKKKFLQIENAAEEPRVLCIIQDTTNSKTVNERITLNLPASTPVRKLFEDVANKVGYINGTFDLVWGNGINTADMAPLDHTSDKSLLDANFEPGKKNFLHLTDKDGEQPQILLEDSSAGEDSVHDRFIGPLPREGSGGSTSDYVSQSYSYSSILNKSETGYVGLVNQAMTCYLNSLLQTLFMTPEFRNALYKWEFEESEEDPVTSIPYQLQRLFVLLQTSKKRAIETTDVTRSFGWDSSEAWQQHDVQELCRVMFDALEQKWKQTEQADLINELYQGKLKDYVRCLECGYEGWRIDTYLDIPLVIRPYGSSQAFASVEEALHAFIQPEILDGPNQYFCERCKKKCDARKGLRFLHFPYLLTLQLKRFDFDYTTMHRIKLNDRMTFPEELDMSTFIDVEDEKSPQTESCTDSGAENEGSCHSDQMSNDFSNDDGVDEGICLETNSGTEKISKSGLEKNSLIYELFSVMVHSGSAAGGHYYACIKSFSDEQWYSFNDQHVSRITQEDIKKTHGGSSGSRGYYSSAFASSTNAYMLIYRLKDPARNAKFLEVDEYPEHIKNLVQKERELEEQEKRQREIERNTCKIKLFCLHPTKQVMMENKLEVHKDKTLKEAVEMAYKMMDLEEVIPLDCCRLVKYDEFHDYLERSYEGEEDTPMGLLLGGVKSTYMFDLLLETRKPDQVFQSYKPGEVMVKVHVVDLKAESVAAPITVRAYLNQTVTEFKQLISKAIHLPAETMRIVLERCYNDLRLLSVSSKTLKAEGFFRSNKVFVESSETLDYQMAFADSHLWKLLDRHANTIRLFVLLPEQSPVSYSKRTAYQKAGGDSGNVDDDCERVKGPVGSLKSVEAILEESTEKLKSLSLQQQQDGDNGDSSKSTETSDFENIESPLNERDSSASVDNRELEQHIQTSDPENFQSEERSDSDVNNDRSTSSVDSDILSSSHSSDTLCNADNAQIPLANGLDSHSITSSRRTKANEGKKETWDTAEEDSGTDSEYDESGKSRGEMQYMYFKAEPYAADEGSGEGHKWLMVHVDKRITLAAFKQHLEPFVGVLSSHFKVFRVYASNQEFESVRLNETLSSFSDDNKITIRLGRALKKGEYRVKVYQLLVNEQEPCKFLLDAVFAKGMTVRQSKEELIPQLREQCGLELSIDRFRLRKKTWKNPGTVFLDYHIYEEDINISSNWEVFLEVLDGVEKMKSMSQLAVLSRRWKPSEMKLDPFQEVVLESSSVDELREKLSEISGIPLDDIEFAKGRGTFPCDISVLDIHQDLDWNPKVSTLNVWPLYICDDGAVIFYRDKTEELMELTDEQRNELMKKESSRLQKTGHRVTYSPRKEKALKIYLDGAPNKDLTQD
Summary of the method: as §1

[4] = target: T3, USP48 (UniProt Q86UV5)
T3 sequence (whole entry): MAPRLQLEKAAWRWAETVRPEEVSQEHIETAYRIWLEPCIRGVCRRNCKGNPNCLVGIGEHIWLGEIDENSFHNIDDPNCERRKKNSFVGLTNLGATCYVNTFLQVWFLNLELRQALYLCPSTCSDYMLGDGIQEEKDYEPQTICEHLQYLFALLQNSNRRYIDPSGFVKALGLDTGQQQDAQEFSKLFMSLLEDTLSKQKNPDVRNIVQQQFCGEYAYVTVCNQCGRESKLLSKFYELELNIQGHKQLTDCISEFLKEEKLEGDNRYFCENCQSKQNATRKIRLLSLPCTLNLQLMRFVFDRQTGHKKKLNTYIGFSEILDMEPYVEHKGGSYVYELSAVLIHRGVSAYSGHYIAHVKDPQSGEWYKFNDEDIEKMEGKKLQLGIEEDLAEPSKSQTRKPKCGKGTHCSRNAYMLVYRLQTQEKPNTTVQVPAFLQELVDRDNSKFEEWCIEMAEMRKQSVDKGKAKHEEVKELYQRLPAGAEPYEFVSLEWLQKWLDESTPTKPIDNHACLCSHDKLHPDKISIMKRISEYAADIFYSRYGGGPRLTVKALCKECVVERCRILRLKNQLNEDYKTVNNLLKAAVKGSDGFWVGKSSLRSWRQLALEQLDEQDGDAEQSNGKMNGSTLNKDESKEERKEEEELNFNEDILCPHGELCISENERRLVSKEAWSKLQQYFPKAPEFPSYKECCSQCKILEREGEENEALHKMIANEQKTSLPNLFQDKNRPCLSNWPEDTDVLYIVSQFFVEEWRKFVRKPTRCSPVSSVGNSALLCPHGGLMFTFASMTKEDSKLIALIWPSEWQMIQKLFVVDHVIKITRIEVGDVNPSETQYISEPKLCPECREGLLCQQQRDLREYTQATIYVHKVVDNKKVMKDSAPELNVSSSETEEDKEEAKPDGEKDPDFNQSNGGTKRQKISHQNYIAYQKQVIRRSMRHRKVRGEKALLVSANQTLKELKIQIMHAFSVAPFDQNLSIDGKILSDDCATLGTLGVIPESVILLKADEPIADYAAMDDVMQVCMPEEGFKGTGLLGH
Summary of the method: as §1

[5] = target: T4, USP5 (UniProt P45974)
T4 sequence (whole entry): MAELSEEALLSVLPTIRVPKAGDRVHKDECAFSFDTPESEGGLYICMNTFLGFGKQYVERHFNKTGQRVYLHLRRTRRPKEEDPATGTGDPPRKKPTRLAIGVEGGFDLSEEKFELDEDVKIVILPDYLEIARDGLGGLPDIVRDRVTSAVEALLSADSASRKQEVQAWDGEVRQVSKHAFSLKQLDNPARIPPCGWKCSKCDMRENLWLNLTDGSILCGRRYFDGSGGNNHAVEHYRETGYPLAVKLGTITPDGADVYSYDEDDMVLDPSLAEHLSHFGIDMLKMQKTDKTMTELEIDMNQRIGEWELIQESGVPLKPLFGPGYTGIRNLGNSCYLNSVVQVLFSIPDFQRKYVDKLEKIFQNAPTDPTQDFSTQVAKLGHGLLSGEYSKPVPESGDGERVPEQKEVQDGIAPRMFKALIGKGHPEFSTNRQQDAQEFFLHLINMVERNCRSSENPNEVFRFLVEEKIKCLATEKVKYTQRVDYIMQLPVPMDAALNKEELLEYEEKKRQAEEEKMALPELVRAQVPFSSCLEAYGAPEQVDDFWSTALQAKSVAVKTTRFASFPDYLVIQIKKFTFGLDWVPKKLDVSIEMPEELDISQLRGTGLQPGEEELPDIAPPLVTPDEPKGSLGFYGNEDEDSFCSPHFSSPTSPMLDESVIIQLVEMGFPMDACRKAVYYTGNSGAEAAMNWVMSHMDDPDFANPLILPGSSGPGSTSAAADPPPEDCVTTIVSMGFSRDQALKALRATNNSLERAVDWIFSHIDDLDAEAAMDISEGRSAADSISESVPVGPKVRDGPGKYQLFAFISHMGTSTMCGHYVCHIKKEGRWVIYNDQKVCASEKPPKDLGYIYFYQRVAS
Summary of the method: as §1

[6] = target: USP54 (UniProt Q70EL1)
USP54, sequence (Q70EL1 whole entry): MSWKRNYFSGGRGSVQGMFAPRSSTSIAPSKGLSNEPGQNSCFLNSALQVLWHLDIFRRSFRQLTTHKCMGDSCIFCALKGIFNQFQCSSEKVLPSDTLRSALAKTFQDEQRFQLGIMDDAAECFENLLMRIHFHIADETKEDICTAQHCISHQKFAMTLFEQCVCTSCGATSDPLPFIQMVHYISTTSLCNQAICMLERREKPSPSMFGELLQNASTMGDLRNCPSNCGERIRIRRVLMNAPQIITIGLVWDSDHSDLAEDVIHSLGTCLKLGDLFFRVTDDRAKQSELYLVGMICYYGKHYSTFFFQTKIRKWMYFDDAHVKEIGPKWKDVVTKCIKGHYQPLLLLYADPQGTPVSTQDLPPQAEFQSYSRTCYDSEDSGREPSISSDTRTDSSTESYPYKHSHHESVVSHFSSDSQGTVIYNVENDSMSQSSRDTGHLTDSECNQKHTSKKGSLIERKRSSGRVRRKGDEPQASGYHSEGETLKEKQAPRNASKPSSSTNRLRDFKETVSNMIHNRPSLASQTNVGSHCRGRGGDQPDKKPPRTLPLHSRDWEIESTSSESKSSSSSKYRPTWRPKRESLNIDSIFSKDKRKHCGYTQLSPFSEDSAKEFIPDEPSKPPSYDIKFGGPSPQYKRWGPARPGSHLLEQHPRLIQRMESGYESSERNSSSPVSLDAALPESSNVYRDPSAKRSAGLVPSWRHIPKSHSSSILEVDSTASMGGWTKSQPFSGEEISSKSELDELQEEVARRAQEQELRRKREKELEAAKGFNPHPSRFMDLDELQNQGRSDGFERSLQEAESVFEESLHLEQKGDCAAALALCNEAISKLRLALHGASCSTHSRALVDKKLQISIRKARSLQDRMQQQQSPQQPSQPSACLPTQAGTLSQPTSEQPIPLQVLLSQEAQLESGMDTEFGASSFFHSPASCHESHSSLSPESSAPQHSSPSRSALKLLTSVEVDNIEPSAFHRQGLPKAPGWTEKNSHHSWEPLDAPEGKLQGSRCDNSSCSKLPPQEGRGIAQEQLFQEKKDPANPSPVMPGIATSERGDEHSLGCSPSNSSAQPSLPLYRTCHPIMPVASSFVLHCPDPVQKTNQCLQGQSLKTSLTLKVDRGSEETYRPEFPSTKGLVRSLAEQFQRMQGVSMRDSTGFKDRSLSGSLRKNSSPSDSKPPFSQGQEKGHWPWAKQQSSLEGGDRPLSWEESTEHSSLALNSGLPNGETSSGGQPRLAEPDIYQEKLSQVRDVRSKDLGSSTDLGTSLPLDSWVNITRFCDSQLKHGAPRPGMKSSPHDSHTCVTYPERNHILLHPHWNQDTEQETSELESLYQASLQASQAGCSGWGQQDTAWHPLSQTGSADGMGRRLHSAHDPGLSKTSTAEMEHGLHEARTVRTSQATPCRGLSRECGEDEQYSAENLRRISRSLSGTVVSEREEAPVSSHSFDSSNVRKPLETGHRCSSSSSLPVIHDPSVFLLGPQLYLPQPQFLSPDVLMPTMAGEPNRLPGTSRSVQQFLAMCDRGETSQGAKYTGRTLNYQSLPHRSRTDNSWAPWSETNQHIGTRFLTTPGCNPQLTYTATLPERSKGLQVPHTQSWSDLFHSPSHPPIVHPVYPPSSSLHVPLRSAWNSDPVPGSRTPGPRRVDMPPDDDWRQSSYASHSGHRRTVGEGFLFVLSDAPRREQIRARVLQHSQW
Summary of the method: as §1

[7] = target: USP7 (UniProt Q93009)
Summary of the method: as §1

[8] = target: T5, USP8 (UniProt P40818)
T5 sequence (whole entry): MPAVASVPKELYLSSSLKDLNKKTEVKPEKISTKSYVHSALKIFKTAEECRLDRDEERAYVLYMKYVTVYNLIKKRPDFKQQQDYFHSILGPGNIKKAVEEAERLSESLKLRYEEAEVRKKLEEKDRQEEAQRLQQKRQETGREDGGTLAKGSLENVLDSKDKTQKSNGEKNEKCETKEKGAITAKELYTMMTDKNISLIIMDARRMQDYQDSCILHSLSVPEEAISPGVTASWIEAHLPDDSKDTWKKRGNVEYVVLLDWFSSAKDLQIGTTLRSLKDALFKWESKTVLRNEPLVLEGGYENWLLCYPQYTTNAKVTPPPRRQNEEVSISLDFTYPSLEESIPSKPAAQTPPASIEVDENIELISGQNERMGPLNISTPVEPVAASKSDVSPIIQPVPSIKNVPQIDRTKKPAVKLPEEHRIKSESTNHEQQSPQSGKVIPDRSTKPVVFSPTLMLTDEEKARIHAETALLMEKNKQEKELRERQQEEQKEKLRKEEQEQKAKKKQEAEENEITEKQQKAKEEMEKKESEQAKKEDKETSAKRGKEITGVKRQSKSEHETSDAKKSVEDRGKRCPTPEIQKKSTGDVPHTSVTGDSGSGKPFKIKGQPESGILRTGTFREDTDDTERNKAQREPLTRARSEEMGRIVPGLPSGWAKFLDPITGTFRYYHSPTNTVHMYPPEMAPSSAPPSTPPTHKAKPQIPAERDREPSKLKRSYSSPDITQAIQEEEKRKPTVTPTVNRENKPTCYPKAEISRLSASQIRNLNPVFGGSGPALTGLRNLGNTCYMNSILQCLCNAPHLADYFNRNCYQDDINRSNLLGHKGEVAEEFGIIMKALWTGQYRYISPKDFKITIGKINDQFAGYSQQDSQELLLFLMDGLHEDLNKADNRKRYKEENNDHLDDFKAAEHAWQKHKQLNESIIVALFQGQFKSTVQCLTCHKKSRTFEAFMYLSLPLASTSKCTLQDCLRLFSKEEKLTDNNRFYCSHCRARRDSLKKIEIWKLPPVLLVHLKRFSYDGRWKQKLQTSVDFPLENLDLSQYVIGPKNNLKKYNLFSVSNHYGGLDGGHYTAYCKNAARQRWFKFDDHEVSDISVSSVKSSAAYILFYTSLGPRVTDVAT
Summary of the method: as §1

[9] = target: USP9X (UniProt Q93008)
USP9X, sequence (Q93008 whole entry): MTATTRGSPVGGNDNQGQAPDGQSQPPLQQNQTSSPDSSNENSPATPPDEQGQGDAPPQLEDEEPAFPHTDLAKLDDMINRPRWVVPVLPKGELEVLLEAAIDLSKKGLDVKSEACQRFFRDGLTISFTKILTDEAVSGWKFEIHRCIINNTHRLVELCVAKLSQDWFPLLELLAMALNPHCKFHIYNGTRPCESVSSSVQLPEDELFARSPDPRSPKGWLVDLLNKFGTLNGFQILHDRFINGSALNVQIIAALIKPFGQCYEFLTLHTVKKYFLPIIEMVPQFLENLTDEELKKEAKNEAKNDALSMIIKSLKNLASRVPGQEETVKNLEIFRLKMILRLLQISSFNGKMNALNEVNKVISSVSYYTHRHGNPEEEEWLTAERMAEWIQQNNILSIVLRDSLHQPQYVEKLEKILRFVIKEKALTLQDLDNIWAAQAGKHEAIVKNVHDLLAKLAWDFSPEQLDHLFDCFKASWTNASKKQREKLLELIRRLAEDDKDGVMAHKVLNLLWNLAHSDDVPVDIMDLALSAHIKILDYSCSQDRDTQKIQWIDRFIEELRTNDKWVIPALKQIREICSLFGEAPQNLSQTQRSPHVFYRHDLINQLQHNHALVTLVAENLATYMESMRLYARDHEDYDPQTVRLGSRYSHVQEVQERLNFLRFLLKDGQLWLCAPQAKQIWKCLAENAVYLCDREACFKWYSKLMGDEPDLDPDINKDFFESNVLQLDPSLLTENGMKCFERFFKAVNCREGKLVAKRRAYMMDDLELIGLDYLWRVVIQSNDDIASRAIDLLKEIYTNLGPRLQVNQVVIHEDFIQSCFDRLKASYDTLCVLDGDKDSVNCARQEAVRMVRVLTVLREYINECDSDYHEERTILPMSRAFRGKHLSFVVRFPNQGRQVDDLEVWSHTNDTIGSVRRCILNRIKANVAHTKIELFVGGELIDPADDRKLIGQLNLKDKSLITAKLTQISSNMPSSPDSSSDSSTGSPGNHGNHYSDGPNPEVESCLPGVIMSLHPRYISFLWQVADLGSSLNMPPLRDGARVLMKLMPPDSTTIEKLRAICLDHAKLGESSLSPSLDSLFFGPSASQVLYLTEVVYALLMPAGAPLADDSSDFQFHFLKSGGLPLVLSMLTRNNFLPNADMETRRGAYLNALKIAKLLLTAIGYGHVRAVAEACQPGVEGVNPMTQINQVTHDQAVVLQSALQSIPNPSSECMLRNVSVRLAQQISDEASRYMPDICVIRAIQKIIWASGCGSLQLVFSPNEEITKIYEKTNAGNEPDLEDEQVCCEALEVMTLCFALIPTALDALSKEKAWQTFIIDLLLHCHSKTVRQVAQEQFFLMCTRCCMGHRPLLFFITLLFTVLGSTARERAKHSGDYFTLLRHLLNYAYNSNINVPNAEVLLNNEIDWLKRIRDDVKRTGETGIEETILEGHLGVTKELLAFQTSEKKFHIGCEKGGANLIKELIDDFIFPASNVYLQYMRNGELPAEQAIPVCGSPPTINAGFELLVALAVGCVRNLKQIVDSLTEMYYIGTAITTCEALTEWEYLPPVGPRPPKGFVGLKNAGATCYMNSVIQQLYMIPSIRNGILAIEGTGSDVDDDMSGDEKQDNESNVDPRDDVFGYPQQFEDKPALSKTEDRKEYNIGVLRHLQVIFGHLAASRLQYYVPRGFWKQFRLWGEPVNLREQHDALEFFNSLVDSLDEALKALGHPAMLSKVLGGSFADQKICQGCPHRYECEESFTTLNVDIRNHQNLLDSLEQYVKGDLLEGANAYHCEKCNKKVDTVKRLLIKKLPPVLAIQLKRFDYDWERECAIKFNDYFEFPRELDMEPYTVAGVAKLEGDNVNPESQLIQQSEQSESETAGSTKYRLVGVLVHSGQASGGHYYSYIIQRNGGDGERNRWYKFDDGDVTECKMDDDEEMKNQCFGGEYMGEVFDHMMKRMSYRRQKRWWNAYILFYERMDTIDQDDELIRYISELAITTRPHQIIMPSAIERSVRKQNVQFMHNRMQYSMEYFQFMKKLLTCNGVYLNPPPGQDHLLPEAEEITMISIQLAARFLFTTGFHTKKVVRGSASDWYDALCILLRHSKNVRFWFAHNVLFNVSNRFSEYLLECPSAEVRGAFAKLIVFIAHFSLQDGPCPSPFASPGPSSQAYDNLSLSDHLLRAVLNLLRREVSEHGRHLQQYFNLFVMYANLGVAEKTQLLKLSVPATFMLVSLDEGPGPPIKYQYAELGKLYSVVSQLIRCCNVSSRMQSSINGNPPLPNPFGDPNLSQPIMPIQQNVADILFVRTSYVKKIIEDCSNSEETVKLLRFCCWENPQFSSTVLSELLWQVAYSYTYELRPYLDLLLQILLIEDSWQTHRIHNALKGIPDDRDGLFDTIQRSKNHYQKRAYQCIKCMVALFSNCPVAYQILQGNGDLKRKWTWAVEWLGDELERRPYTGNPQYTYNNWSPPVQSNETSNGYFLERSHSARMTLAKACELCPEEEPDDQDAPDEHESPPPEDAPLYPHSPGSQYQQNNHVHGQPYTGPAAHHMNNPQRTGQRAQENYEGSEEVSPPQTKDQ
Summary of the method: as §1

[10] = target: UniProt O00487
UniProt O00487, sequence (O00487 whole entry): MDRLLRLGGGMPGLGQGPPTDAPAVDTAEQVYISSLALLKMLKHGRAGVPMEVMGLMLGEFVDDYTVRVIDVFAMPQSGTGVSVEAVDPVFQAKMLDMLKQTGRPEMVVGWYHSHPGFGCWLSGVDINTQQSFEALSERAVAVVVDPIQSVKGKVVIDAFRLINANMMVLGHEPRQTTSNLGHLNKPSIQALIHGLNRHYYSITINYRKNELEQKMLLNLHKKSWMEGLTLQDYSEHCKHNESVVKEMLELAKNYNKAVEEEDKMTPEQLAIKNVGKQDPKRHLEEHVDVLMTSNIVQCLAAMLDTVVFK
Summary of the method: as §1

Measured: log2 ratio of Biotin-Ahx-Ub-VS probe labelling

O=C(CCl)NC(Cn1ccccc1=O)c1ccccc1 (stereo not given)
inactive: [1] -0.346 | [2] 0.258 | [3] -0.4 | [4] 0.0761 | [5] 0.132 | [6] 0.317 | [7] -0.205 | [8] -0.0535 | [9] -0.00544 | [10] 0.0216
